Data taken from PubChem BioAssay (NCATS).
Inconclusive results are not listed. Activity calls are given as the source filed them. Calls follow the shape of the dose curve; as a rule, active = well fitted inhibition curve with a large enough effect; inconclusive = small, poorly fitted or top-dose-only effect; inactive = flat fitted curve, though single readings scatter.

What was measured:
Experiment in all cases: qHTS profiling for inhibitors of Plasmodium falciparum proliferation (AID 504749); also: nearly all actives have a fitted effect of over 60% in size
Conditions in all cases: P. falciparum in erythrocytes, SYBR Green DNA, 72 h; series mostly up to 28.7 µM
C2A = tested on: C2A
In short: (§1)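 Each compound contacts P. falciparum-infected red blood cells for 72 h at 37 C; lysis buffer (Tris, EDTA, saponin, Triton X, SYBR Green I) is added and fluorescence measured next morning; values normalized to controls.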

CP185 = tested on: CP185
In short: as §1

CP238 = tested on: CP238
In short: as §1

CP250 = tested on: CP250
In short: as §1

CP256 = tested on: CP256
In short: as §1

CP262 = tested on: CP262
In short: as §1

CP191 = tested on: CP191
In short: as §1

CP192 = tested on: CP192
In short: as §1

CP194 = tested on: CP194
In short: as §1

CP201 = tested on: CP201
In short: as §1

CP211 = tested on: CP211
In short: as §1

CP215 = tested on: CP215
In short: as §1

CP217 = tested on: CP217
In short: as §1

CP247 = tested on: CP247
In short: as §1

CP252 = tested on: CP252
In short: as §1

CP260 = tested on: CP260
In short: as §1

CP265 = tested on: CP265
In short: as §1

CP266 = tested on: CP266
In short: as §1

CP203 = tested on: CP203
In short: as §1

CP237 = tested on: CP237
In short: as §1

Measured: Potency
Potency is read from the fitted curve at half-maximal effect.

O=C1CSC2(CCN(CCCN3c4ccccc4Sc4ccc(Cl)cc43)CC2)N1
inactive: C2A | CP185 | CP238 | CP250 | CP256 | CP262

Nc1c(Br)cc(Br)cc1CNC1CCC(O)CC1 (stereo not drawn)
inactive: C2A | CP185 | CP191 | CP192 | CP194 | CP201 | CP211 | CP215 | CP217 | CP238 | CP247 | CP250 | CP252 | CP256 | CP260 | CP262 | CP265 | CP266

O=C(Nc1ccc(Br)cc1)c1cc(Br)c(Br)s1
inactive: CP250 | CP262
active: CP203 16.9 µM

COC(=O)C1=C(C#N)NC(C)=C(C(=O)OC(C)C)C1c1cccc([N+](=O)[O-])c1 (stereo not drawn)
active: C2A 11.2 µM | CP185 7.94 µM | CP191 11.2 µM | CP194 12 µM | CP203 7.57 µM | CP211 9.53 µM | CP217 11.2 µM | CP238 10 µM | CP247 8.91 µM | CP256 7.94 µM | CP260 11.2 µM | CP265 10 µM

COC(=O)CCC(=O)CN
inactive: C2A | CP185 | CP191 | CP192 | CP201 | CP203 | CP211 | CP215 | CP217 | CP237 | CP238 | CP247 | CP250 | CP252 | CP256 | CP260 | CP262 | CP265

COC(=O)[C@H]1[C@H]2CC3c4[nH]c5ccccc5c4CCN3C[C@@H]2CC[C@@H]1O (stereo partly drawn)
inactive: C2A | CP185 | CP191 | CP217 | CP237 | CP238 | CP247 | CP250 | CP252 | CP256 | CP260 | CP265

CCCCCCC(O)C/C=C/CCCCCCCC(=O)O (stereo not drawn)
inactive: C2A | CP185 | CP191 | CP192 | CP194 | CP201 | CP203 | CP215 | CP217 | CP237 | CP238 | CP247 | CP250 | CP252 | CP256 | CP260 | CP262 | CP265 | CP266

CC(=O)Oc1cc(C)c(OC(C)=O)c2ccccc12
active: C2A 11.2 µM | CP192 10.7 µM | CP250 7.94 µM | CP256 10 µM | CP262 13.5 µM

COc1cc(-c2ccc(-[n+]3nc(-c4ccccc4)nn3-c3ccc([N+](=O)[O-])cc3)c(OC)c2)ccc1-[n+]1nc(-c2ccccc2)nn1-c1ccc([N+](=O)[O-])cc1
active: C2A 11.2 µM | CP185 10 µM | CP191 11.2 µM | CP192 19 µM | CP201 16.9 µM | CP211 13.5 µM | CP247 11.2 µM | CP252 8.91 µM | CP260 12.6 µM
inactive: CP262

CN(C)CCCN1c2ccccc2C(C)(C)c2ccccc21
inactive: C2A | CP185 | CP192 | CP201 | CP211 | CP215 | CP217 | CP252 | CP260 | CP262

CN=C(NC#N)Nc1ccc(C2=NNC(=O)C[C@@H]2C)cc1
inactive: C2A | CP185 | CP191 | CP217 | CP237 | CP238 | CP247 | CP250 | CP252 | CP256 | CP260 | CP265

CCOC(=O)C1=C(C)NC(C)=C(C(=O)OCC)C1c1ccccc1C=CC(=O)OC(C)(C)C
inactive: C2A | CP256
active: CP185 11.2 µM | CP191 8.91 µM | CP192 12 µM | CP194 15.1 µM | CP203 19 µM | CP211 15.1 µM | CP215 16.9 µM | CP217 10 µM | CP237 8.91 µM | CP238 10 µM | CP252 10 µM | CP262 12 µM | CP265 10 µM

NC(=O)c1ncn(C2OC(CO)C(O)C2O)n1 (stereo not drawn)
inactive: CP185 | CP191 | CP192 | CP194 | CP201 | CP203 | CP211 | CP215 | CP217 | CP237 | CP238 | CP247 | CP250 | CP252 | CP256 | CP260 | CP262 | CP265 | CP266

C#C[C@]1(O)CC[C@H]2[C@@H]3CCC4=CCCC[C@@H]4[C@H]3C(=C)C[C@@]21CC
inactive: C2A | CP192 | CP194 | CP201 | CP203 | CP211 | CP215 | CP237 | CP260 | CP262 | CP266
active: CP191 10 µM

IC(I)I
inactive: C2A | CP185 | CP191 | CP194 | CP201 | CP203 | CP211 | CP217 | CP237 | CP238 | CP247 | CP250 | CP252 | CP256 | CP260 | CP262 | CP265 | CP266

CCCCC(=O)O[C@]1(C(=O)CO)[C@H](C)C[C@H]2[C@@H]3CCC4=CC(=O)C=C[C@]4(C)[C@@]3(F)[C@@H](O)C[C@@]21C
inactive: C2A | CP185 | CP191 | CP192 | CP194 | CP201 | CP211 | CP215 | CP217 | CP237 | CP238 | CP247 | CP250 | CP252 | CP256 | CP262 | CP265 | CP266

CC1=CCC(C(C)(C)O)CC1 (stereo not drawn)
inactive: C2A | CP185 | CP191 | CP192 | CP194 | CP201 | CP211 | CP215 | CP217 | CP237 | CP238 | CP247 | CP250 | CP252 | CP256 | CP260 | CP262 | CP265 | CP266

CCCCCC(CC)COC(=O)CC(C(=O)OCC(CC)CCCC)S(=O)(=O)O (stereo not drawn)
inactive: C2A | CP185 | CP191 | CP217 | CP237 | CP238 | CP250 | CP252 | CP256 | CP260 | CP265
active: CP247 11.2 µM
